Inconclusive results are not listed. Activity calls are given as the source filed them. The call rests on the fitted dose curve; in most records, active means well fitted cell-killing curve with a large enough effect; inconclusive means small, poorly fitted or top-dose-only effect, or effect the other way; inactive means no such curve, though single readings can be large or run the other way.

Experiment [1] can be described thus: Quantitative High-Throughput drug screen in 47 multiple myeloma cell lines against the NCATS MIPE library collection: KMS34_JCRB cell viability assay (AID 1918985). Further: nearly all actives have a fitted effect of over 40% in size. Summed up: (§1)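 Readout: median RLU from CellTiter-Glo after 5 min at room temperature. Preceding step was 48 h drug treatment of 500 cells/well at 37 °C, 5% CO2, with DMSO-only and media-only control wells.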

A short description of experiment [2]: Quantitative High-Throughput drug screen in 47 multiple myeloma cell lines against the NCATS MIPE library collection: OCIMY7_PLB cell viability assay (AID 1918987). Further: nearly all actives have a fitted effect of over 65% in size. Summed up: as §1
The nature of experiment [3]: Quantitative High-Throughput drug screen in 47 multiple myeloma cell lines against the NCATS MIPE library collection: OCIMY5_PLB cell viability assay (AID 1918988). Further: nearly all actives have a fitted effect of over 65% in size. Summed up:
as §1

Experiment [4] is described as follows: Quantitative High-Throughput drug screen in 47 multiple myeloma cell lines against the NCATS MIPE library collection: OPM1_PLB cell viability assay (AID 1918989). Further: nearly all actives have a fitted effect of over 40% in size. The method, boiled down:
as §1

Experiment [5] is described as follows: Quantitative High-Throughput drug screen in 47 multiple myeloma cell lines against the NCATS MIPE library collection: SKMM1_PLB cell viability assay (AID 1919863). Further: nearly all actives have a fitted effect of over 35% in size. As to conditions: SKMM1 myeloma viability, CellTiter-Glo ATP, 48 h; viability: active compounds read low. Summed up:
as §1
In general terms: ATP-based viability assays read luminescence as a measure of living cells.

The nature of experiment [6]: Quantitative High-Throughput drug screen in 47 multiple myeloma cell lines against the NCATS MIPE library collection: U266_ATCC cell viability assay (AID 1919864). Further: nearly all actives have a fitted effect of over 35% in size. The method, boiled down: as §1
The nature of experiment [7]: Quantitative High-Throughput drug screen in 47 multiple myeloma cell lines against the NCATS MIPE library collection: XG6_PLB cell viability assay (AID 1919865). Further: nearly all actives have a fitted effect of over 40% in size. The method, boiled down: as §1
A short description of experiment [8]: Quantitative High-Throughput drug screen in 47 multiple myeloma cell lines against the NCATS MIPE library collection: XG1_PLB cell viability assay (AID 1919866). Further: nearly all actives have a fitted effect of over 35% in size. The method, boiled down: as §1
The nature of experiment [9]: Quantitative High-Throughput drug screen in 47 multiple myeloma cell lines against the NCATS MIPE library collection: VP6_DJ cell viability assay (AID 1919867). Further: nearly all actives have a fitted effect of over 40% in size. The method, boiled down: as §1
A short description of experiment [10]: Quantitative High-Throughput drug screen in 47 multiple myeloma cell lines against the NCATS MIPE library collection: UTMC2_PLB cell viability assay (AID 1919868). Further: nearly all actives have a fitted effect of over 55% in size. As to conditions: CellTiter-Glo ATP luminescence, 48 h; viability (% of DMSO control): at 45.8 µM (top of the series) unless noted. The method, boiled down: as §1
Potency means the concentration at half of the fitted maximal effect.

Regarding `Cc1ccc(C(=O)Nc2cccc(C(F)(F)F)c2)cc1-c1ccc2nc(NCCN3CCOCC3)ncc2c1`, the Potency in experiment [1] is 9350 nM (active); in [2] it was 935 nM (active); in experiment [3], 14800 nM (active); in experiment [4], 7430 nM (active); in [5], 16600 nM (active); in [6] it was 14800 nM (active). Also, the Potency is 3320 nM (active) in [7], 4690 nM (active) in [8], 11800 nM (active) in experiment [9] and 5900 nM (active) in experiment [10].

For `CCN1CCN(CC(=O)Nc2ccc(-c3cccc4c(=O)cc(N5CCOCC5)oc34)c3sc4ccccc4c23)CC1`, the Potency was 2090 nM (active) in experiment [1]; 46.9 nM (active) in experiment [2]; 1050 nM (active) in experiment [3]; 264 nM (active) in experiment [4]; 7430 nM (active) in experiment [5]; 18700 nM (active) in experiment [6]. For the same compound, the Potency is 2350 nM (active) in experiment [7], 935 nM (active) in [8], 469 nM (active) in experiment [9] and 187 nM (active) in experiment [10].

For the compound `Fc1cc(-c2cccc3ncc(-c4cnn(C5CCNCC5)c4)nc23)cc(F)c1CN1CCOCC1`, the Potency in [1] was 14800 nM (active); in [2], 6620 nM (active); in [3], 16600 nM (active); in experiment [4], 8330 nM (active); in [5], 23500 nM (active); in [6], 20900 nM (active). In addition, the Potency in experiment [7] was 7430 nM (active); in experiment [8], 7430 nM (active); in [9], 9350 nM (active).

With `CNC(=O)CN1CCC(Oc2cc3c(Nc4cccc(Cl)c4F)ncnc3cc2OC)CC1`, the Potency in [1] was 37.2 nM (active); in [2], 83.3 nM (active); in experiment [3] it was 11.8 nM (active); in experiment [4] it was 33.2 nM (active); in experiment [5] it was 26.4 nM (active); in [8] it was 23.5 nM (active). Moreover, the results for the Potency in experiment [9] and in experiment [10] were 18.7 nM (active) and 33.2 nM (active), respectively. In addition, the Potency result in experiment [6] and in experiment [7] was “inactive” each time.

As for `Cc1cc(Nc2nc(N[C@@H](C)c3ccc(F)cc3)c(C#N)cc2F)n[nH]1`, the Potency in experiment [1] is 833 nM (active); in experiment [2], 418 nM (active); in experiment [3], 4180 nM (active); in experiment [4], 1320 nM (active); in experiment [5], 1050 nM (active); in [6], 16600 nM (active). The Potency in experiment [7] is 1050 nM (active); in [8] it was 235 nM (active); in experiment [9], 4690 nM (active); in [10], 935 nM (active).

`Cc1c(CN2CCN(S(C)(=O)=O)CC2)sc2c(N3CCOCC3)nc(-c3cnc(N)nc3)nc12`: the Potency in experiment [1] was 37.2 nM (active); in experiment [2] it was 132 nM (active); in experiment [3], 52.6 nM (active); in experiment [4], 66.2 nM (active); in experiment [5], 83.3 nM (active); in [6], 118 nM (active). The Potency in [7] is 66.2 nM (active); in [8], 46.9 nM (active); in [9] it was 23.5 nM (active); in [10] it was 26.4 nM (active).

In the case of `COC(=O)Nc1ccc(-c2nc(N3CCOCC3)c3cnn(C4CCN(Cc5cccnc5)CC4)c3n2)cc1`, the Potency is 59 nM (active) in [1]; 23500 nM (active) in [2]; 20900 nM (active) in [3]; 83.3 nM (active) in experiment [4]; 2090 nM (active) in experiment [5]; 18700 nM (active) in [6]. For the same compound, the Potency in [7] is 11.8 nM (active); in experiment [8] it was 23.5 nM (active); in experiment [9], 46.9 nM (active).

In the case of `CC(C)c1ccc(Cn2ccc3c4c(N)nc(NC5CC5)nc4ccc32)cc1`, the Potency in experiment [1] is 3320 nM (active); in experiment [2], 1660 nM (active); in experiment [3] it was 2350 nM (active); in [4] it was 1870 nM (active); in experiment [6], 13200 nM (active); in experiment [7], 5260 nM (active). Also, the figures for the Potency in [8] and in experiment [9] were 743 nM (active) and 3320 nM (active), respectively.

With `OCCCNc1cc(-c2ccnc(Nc3cccc(Cl)c3)n2)ccn1`, the Potency in experiment [1] was 132 nM (active); in [2], 46.9 nM (active); in experiment [3], 105 nM (active); in [4], 46.9 nM (active); in experiment [5], 148 nM (active); in experiment [6], 148 nM (active). Besides, the Potency in [7] was 33.2 nM (active); in experiment [8], 41.8 nM (active); in experiment [9], 23.5 nM (active); in experiment [10], 41.8 nM (active).

`COCCn1c2c([n+](Cc3cnccn3)c1C)C(=O)c1ccccc1C2=O`: the Potency in experiment [1] is 5.3 nM (active); in [2], 296 nM (active); in experiment [3], 7.4 nM (active); in [4] it was 29.6 nM (active); in [5], 37.2 nM (active); in [6], 5.9 nM (active). Moreover, the figures for the Potency in [9] and in experiment [10] were 14.8 nM (active) and 41.8 nM (active), respectively.

As to `CCC1=C[C@@H]2CN(C1)Cc1c([nH]c3ccccc13)[C@@](C(=O)OC)(c1cc3c(cc1OC)N(C)[C@@H]1[C@@](O)(C(=O)OC)[C@H](OC(C)=O)[C@]4(CC)C=CCN5CC[C@]31[C@@H]54)C2`, the Potency in experiment [1] is 16.6 nM (active); in experiment [2] it was 166 nM (active); in experiment [3] it was 6.6 nM (active); in experiment [4], 26.4 nM (active); in experiment [5] it was 23.5 nM (active); in [6], 14800 nM (active). Moreover, the Potency in [10] was 1 nM (active).

Consider `CN(C)Cc1c(C(=O)NCCOc2ccc(C(=O)NO)cc2)oc2ccccc12`, for which the Potency in experiment [1] is 526 nM (active); in experiment [2], 590 nM (active); in experiment [3], 469 nM (active); in experiment [4], 469 nM (active); in experiment [5] it was 1050 nM (active); in experiment [6], 1180 nM (active). Also, the Potency in [8] is 1050 nM (active); in [9] it was 148 nM (active).

As for `C=CC(=O)Nc1cc2c(Nc3ccc(F)c(Cl)c3)ncnc2cc1C#CC(C)(C)N1CCN(C)CC1`, the Potency in experiment [1] was 5260 nM (active); in experiment [2], 469 nM (active); in experiment [3], 935 nM (active); in experiment [4], 833 nM (active); in experiment [5] it was 13200 nM (active); in [6] it was 1050 nM (active). Also, the Potency in experiment [7] was 296 nM (active); in experiment [8], 526 nM (active); in experiment [9] it was 833 nM (active); in [10] it was 2350 nM (active).

In the case of `C=CC(=O)Nc1cccc(Oc2nc(Nc3ccc(N4CCN(C)CC4)cc3)ncc2Cl)c1`, the Potency in experiment [1] is 9350 nM (active); in experiment [2] it was 209 nM (active); in experiment [3], 3320 nM (active); in [4], 1050 nM (active); in experiment [5] it was 18700 nM (active); in experiment [9], 5900 nM (active). Also, in experiment [10], the Potency was 6620 nM (active).
